Compound activity from PubChem.
esBAF inh = blocks esBAF chromatin remodeling in mouse ES cells. Bmi1-luciferase knock-in reporter, 24 h; 100% = twice the neutral-well signal. reporter increase, % at 12.5 µM. actives 2% (n = 350,000). AID 602393; in the data active = activation above about 40%; inconclusive = no clear call, values can overlap the other calls;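 also: 0% = median of the plate's neutral control wells and 100% = double that signal; a rise in the Bmi1 reporter signal indicates esBAF inhibition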
AF4-AF9 inh = MLL-AF4/AF9 protein interaction inhibition. AlphaScreen, biotin-AF4 peptide binding to FLAG-AF9. AID 651704. actives 0.47% (n = 350,000). inhibition, % at 10 µM. P42568;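 active = every replicate reaching a set inhibition limit, whatever the replicate mean, cut at about 25% in these data; inconclusive = mean inhibition reaches that limit but some replicates miss it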;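 also: 0% = plate neutral control median and 100% = total signal loss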
Target sequence (P42568 whole entry, looked up): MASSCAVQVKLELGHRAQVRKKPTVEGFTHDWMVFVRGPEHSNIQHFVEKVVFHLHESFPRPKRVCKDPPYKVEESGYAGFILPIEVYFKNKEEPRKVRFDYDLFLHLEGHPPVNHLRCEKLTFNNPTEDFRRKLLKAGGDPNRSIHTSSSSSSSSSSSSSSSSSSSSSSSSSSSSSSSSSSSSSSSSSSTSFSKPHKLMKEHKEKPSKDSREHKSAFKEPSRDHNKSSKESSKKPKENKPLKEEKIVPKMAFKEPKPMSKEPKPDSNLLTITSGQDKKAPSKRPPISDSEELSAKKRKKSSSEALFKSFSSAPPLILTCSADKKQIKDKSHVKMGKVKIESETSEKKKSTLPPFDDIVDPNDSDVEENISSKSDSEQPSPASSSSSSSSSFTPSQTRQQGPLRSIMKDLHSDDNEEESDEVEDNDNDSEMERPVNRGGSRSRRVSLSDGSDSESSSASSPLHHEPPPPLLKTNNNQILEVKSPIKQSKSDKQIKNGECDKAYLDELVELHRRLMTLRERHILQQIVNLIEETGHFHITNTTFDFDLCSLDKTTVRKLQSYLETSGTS
rRNA inh HTS = selective bacterial rRNA inhibition in E. coli | E. coli WT GFP vs humanized-ribosome RFP mutants, fluorescence, 24 h; hits give low values; DMSO median 0, no signal -100 | GFP signal change (wild-type ribosome), % (no concentration beside the values) | actives 1.6% (n = 350,000) | AID 720706;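 active = significant combined selectivity score with lowered wild-type GFP, culture density cut under 30%, mutant RFP and density less affected; inactive = any of these conditions unmet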
Wnt act = activates Wnt/beta-catenin signaling in a reporter cell assay; activation, % at 9.35 µM; activator, plate reader; actives 1.2% (n = 300,000); in the data active = activation above about 30%, passing the limit was not always enough; inconclusive = no clear call, values can overlap the other calls;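 also: 0% = neutral control wells and 100% = positive control wells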
MITF act = MITF TRPM1 promoter activation in melanoma cells. activation, % at 12.5 µM. actives 0.75% (n = 300,000). SK-MEL-5 TRPM1-promoter luciferase, 24 h; % of positive control, neutral wells = 0. AID 588334;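 active = mean activation of at least 80% with every replicate also reaching 80%; inconclusive = mean reaches 80% but some replicate falls short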;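 also: 0% = neutral control wells and 100% = parthenolide positive control wells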
An asterisk follows results filed as active. Compounds with a hit are over-represented: about 3.7% of the library has one in this group of screens.

COc1ccccc1C1c2ccc3ccccc3c2Oc2ncn(CCN(C)C)c(=N)c21 (configuration not stated) was read as esBAF inh -18.1, AF4-AF9 inh 18.4, rRNA inh HTS -58.4, Wnt act -5.6 and MITF act -69.7.
`CC(=O)OCc1cc(-c2nc3ccccc3[nH]c2=O)nn1-c1ccc(Cl)cc1` gave AF4-AF9 inh -4.0, rRNA inh HTS 11.9, Wnt act 1.1 and MITF act -2.0.
COc1ccc(NC(=O)NC[C@@H]2CC[C@@H](Cc3ccc(-c4ccccc4)cc3)O2)cc1 was read as esBAF inh 20.7, AF4-AF9 inh -2.1, rRNA inh HTS 9.8, Wnt act 13.5 and MITF act 24.7.
Nn1nnc2ccccc21 was read as esBAF inh 20.5, AF4-AF9 inh 9.6, rRNA inh HTS 10.3, Wnt act 6.6 and MITF act 1.9.
For CN(CC(=O)NCc1ccncc1)S(=O)(=O)c1ccc2ccccc2c1 the results were esBAF inh 1.4, AF4-AF9 inh -2.0, rRNA inh HTS -3.4, Wnt act -8.7 and MITF act -10.5.
`CCC(=O)N1CC2(CN(Cc3ccc(Cl)cc3)C2)c2c(n(C)c3cc(OC)ccc23)[C@@H]1CO` gave AF4-AF9 inh 38.3* and rRNA inh HTS -53.8.
Screening CCc1cnc(N2[C@H](CO)[C@H](c3ccccc3-c3ccccc3C)[C@@H]2C#N)s1 returned rRNA inh HTS -1.9.
`CCCNC(=O)Nc1ccc2c(c1)OC[C@H](C)N(Cc1ccccn1)C[C@H](C)[C@@H](OC)CN(C)C2=O` gave AF4-AF9 inh -0.8 and rRNA inh HTS -0.5.
CCC(CO)Nc1ccn2nc(-c3cccc(Cl)c3)cc2n1 (configuration not stated) was read as esBAF inh 72.3*, AF4-AF9 inh -0.7, rRNA inh HTS -12.5 and Wnt act 4.4.
`Cc1onc(-c2ccccc2)c1C(=O)NC1CCCCC1C` (configuration not stated) gave esBAF inh -25.9, AF4-AF9 inh -13.3, rRNA inh HTS 4.3 and Wnt act -0.9.
CC(O)CNc1nc2sc3c(c2c(=O)n1CCc1ccccc1)CCCCC3 (configuration not stated) was read as AF4-AF9 inh 7.0, rRNA inh HTS -31.6, Wnt act 2.2 and MITF act 38.4.
Screening COc1ccc2nc(Nc3ccccc3OC)sc2c1 returned AF4-AF9 inh 1.5, rRNA inh HTS -40.0, Wnt act 48.1* and MITF act 52.6.
For CC(C)CN1C(=O)c2ccc(C(=O)Nc3ccccn3)cc2C1=O the results were esBAF inh 30.7 and Wnt act 10.3.
COc1ccc(CCNC(=O)Cc2cc3c(cc2[N+](=O)[O-])OCO3)cc1OC was read as AF4-AF9 inh -5.6, rRNA inh HTS -8.2, Wnt act 8.0 and MITF act 7.9.
Cc1ccc(OCCC(=O)OCC(=O)NC2CCCCC2)cc1 was read as esBAF inh 1.2, AF4-AF9 inh -2.0, rRNA inh HTS 17.4 and Wnt act -3.0.
`Nc1cc2nn(-c3ccccc3)nc2cc1Cl` gave AF4-AF9 inh 1.7, rRNA inh HTS 0.7, Wnt act 48.7* and MITF act 2.2.
For CC(=O)NCCc1nc2ccccc2n1CCOc1cccc(C)c1 the results were esBAF inh -13.2, AF4-AF9 inh 5.5, rRNA inh HTS -28.4*, Wnt act 1.0 and MITF act 9.3.
Screening CCOC(=O)c1cn2nc(Oc3ccccc3)ccc2n1 returned AF4-AF9 inh -1.9, rRNA inh HTS 8.4 and Wnt act 0.2.
Screening Cc1ccc(Cn2nnc3c(=O)n(Cc4cc(C)ccc4C)cnc32)cc1 returned esBAF inh -13.3, AF4-AF9 inh 2.7, rRNA inh HTS 8.9, Wnt act -2.1 and MITF act 1.4.
NC(=O)c1sc(=S)n(-c2ccc(Br)cc2)c1N was read as esBAF inh 0.7, AF4-AF9 inh -1.2, rRNA inh HTS -31.0*, Wnt act -2.5 and MITF act -7.8.
For [O-][n+]1c2ccccc2c2n1CCN=C2c1ccc(Cl)cc1 the results were esBAF inh 30.2, rRNA inh HTS -6.6, Wnt act 2.6 and MITF act 0.4.
c1ccc(OCc2nc3ccccc3[nH]2)cc1 was read as esBAF inh 50.7* and Wnt act 62.0*.
For COCC#Cc1cnc2c(c1)C(=O)N([C@@H](C)CO)C[C@H](C)[C@@H](CN(C)C(=O)CN1CCOCC1)O2 the results were esBAF inh 0.2, AF4-AF9 inh -2.0 and rRNA inh HTS 6.5.
Screening CC(NC1CCCCC1)C(=O)NN=C(c1ccccc1)c1ccccc1 (configuration not stated) returned AF4-AF9 inh 3.8, rRNA inh HTS -25.4*, Wnt act -0.7 and MITF act 12.7.
O=C(c1cc2ccccc2oc1=O)N1CCN(c2ncccn2)CC1 was read as esBAF inh 70.4*.
`COCc1nc2oc3ccc(C)cc3c(=O)c2cc1C(=O)OC` gave esBAF inh 16.3, AF4-AF9 inh 0.3, rRNA inh HTS 1.0, Wnt act 4.3 and MITF act 91.2*.
CC(C)(C)c1nnc(N/N=C/c2cc(Br)ccc2O)n(N)c1=O was read as Wnt act 32.9* and MITF act -67.1.
`CCC[n+]1c(C)sc2c3c(ccc21)CCCC3` gave esBAF inh 8.2 and MITF act -67.1.
Screening COc1cc(OC)c(OC)cc1/C=N/Nc1nc2ccccc2[nH]1 returned rRNA inh HTS -39.0* and Wnt act 13.3.
Screening O=C(COc1ccccc1Br)c1ccc2c(c1)OCO2 returned esBAF inh 43.0*, AF4-AF9 inh -1.5, rRNA inh HTS -2.6, Wnt act 12.8 and MITF act 58.0.
`CC(=O)Nc1ccc(C=NNc2ccc([N+](=O)[O-])cn2)cc1` gave esBAF inh 88.7*, AF4-AF9 inh -7.0, rRNA inh HTS 8.6, Wnt act 13.7 and MITF act 45.7.
`Cn1c(-c2ccccc2)cnc1N` gave esBAF inh 26.2, Wnt act inconclusive and MITF act 15.9.
For COc1cc(C=O)ccc1OCc1ccc(Cl)nc1 the results were esBAF inh 63.1*, AF4-AF9 inh -1.5, rRNA inh HTS -7.8, Wnt act 37.9* and MITF act 64.1.
Screening O=C(N/N=C/c1cn(Cc2cccc(F)c2)c2ccccc12)c1cc(O)cc(O)c1 returned AF4-AF9 inh 13.8, rRNA inh HTS -24.2*, Wnt act 2.1 and MITF act -4.5.
`Cc1ccc(SCC2=NN(c3nc(C)cc(C)n3)C(=O)C2)cc1` gave AF4-AF9 inh -2.3, rRNA inh HTS 16.5, Wnt act -0.4 and MITF act -1.6.
